IL1B secr inh: inflammasome signaling inhibition, IL-1 beta readout; THP-1 LPS/ATP IL-1B secretion, AlphaLISA, 16 h; active compounds read low; activity change, % at 57.5 µM; actives 4.7% (n = 360,000); in the data active means activity change below about -50%; inconclusive means mostly about -30% to -49%
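THP-1 cells pretreated 1 hr with compounds (up to 57.5 uM final), then stimulated with LPS (250 ng/mL final) plus ATP (1.25 mM final); secreted IL-1B measured by AlphaLISA after 16 hr, decreased signal indicating inhibition.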
HT1080 IDH1KD tx: kills HT-1080 cells with IDH1 knockdown; HT-1080 IDH1 knockdown viability, ATP luminescence, 48 h; Potency, µM (doses to about 46.1 µM), hits mostly cytotoxic; actives 2% (n = 360,000)
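After a 2 h attachment period, IDH1KD HT-1080 cells took pin-transferred compound for 48 h at 37 °C; ATP-based luminescence after 10 min room-temperature reagent incubation reported viability.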
12-LOX inh: inhibitors of human 12S-lipoxygenase ALOX12 | P18054 | purified 12hLO, xylenol orange hydroperoxide absorbance | Potency, µM (top dose mostly 108 µM), hits mostly inhibitors | actives 1.1% (n = 580,000) | AID 1671190
Target sequence (P18054 whole entry, looked up): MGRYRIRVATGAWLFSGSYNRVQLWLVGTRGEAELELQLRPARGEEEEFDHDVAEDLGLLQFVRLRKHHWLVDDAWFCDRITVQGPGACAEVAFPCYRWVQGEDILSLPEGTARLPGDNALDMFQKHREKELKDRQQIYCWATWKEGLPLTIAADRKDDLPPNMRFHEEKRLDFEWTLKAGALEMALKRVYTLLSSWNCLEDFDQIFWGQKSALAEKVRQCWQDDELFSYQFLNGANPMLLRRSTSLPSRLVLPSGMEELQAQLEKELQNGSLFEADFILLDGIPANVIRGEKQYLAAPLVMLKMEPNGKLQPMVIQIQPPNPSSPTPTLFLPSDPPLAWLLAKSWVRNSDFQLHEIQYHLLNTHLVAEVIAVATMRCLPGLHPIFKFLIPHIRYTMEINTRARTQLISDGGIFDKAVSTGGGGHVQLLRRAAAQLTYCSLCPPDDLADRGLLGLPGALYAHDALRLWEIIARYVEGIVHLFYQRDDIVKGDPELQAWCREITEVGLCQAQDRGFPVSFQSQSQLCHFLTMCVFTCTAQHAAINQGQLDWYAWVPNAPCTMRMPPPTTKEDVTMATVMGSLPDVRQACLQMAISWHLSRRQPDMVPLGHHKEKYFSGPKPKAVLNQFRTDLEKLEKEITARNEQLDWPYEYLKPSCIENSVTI
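Hydroperoxide product was detected by ferrous iron/xylenol orange as the 573 to 405 nm absorbance ratio. Arachidonic acid at 40 uM (final) was turned over for 30 min at room temperature by 150 nM human 12hLO, pH 7.0 Hepes buffer, after 15 min compound preincubation.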
TDP1 cell CPT: growth inhibition of DT40 Tdp1-/-;hTDP1 cells with camptothecin (screen for TDP1 inhibitors); chicken DT40 Tdp1-/-;hTDP1 cells + 20 nM CPT, ATP luminescence, 48 h; Potency, µM (top dose mostly 46.2 µM), most hits filed as inhibitors; actives 12% (n = 420,000); further: nearly all actives have a fitted effect of over 55% in size
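Cell growth measured by CellTiter-Glo luminescence after a minimum 48 h, 37 C compound exposure with 20 nM CPT in Tdp1-knockout DT40 cells stably expressing hTDP1, seeded 400/well; qHTS titration format.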
TDP1 cell noCPT: qHTS for Inhibitors of human tyrosyl-DNA phosphodiesterase 1 (TDP1): qHTS in cells in absence of CPT; actives 15% (n = 420,000); AID 686978, 2013; DT40 Tdp1-/- hTDP1 cells, no CPT, ATP luminescence, 48 h; Potency, µM (highest dose often 46.2 µM), most hits filed as inhibitors; further: nearly all actives have a fitted effect of over 55% in size
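DT40 Tdp1-/-;hTDP1 cells, no CPT (DMSO vehicle only), 400 cells/well; compounds pin-transferred; ≥48 hr, 37 °C; CellTiter-Glo 30 min RT dark, luminescence read.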
HT1080-NT tox: kills 2HG-producing HT-1080-NT fibrosarcoma cells | HT-1080-NT fibrosarcoma viability, CellTiter-Glo ATP luminescence, 48 h | Potency, µM (titrated, usually from 46.1 µM), actives largely listed as cytotoxic | actives 1.6% (n = 360,000);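 further: NT is the 2HG producing partner of a matched IDH1 knockdown line; nearly all actives have a fitted effect of over 55% in size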
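HT-1080-NT fibrosarcoma cells (2HG-overproducing), 750 cells/well in RPMI with 5% FBS, dosed after 2 h and incubated 48 h at 37C. CellTiter-Glo luminescence normalized to DMSO and no-cell wells; concentration-response curves fitted and classed.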
Numbers stand for hits; – = inactive; ? = inconclusive; · = no result given; [ ] = dose if it differs, or a comment. Many of the other results were omitted from the sample, so hits are more common in it than they were. Unless noted, the call rests on the fitted dose curve; in most records, active means well fitted curve in the direction sought with a large enough effect; inconclusive means small, poorly fitted or top-dose-only effect, or another doubt; inactive means no such curve, though single readings can be large; an effect the other way counts as inactive or inconclusive.

SMILES | IL1B secr inh | HT1080 IDH1KD tx | 12-LOX inh | TDP1 cell CPT | TDP1 cell noCPT | HT1080-NT tox
Cc1oc(-c2cccs2)nc1CC(=O)N1CCN(CC(=O)N2CCCCC2)CC1 | · | · | – | · | · | ·
CCOc1ccccc1CN1C2CCC1CC(c1ccc(C)cc1)C2 (configuration not stated) | – | – | – | 23µM | 18µM | –
CCN(CC)C(=O)c1ccc(NC(=O)Cn2nc(C)c3ccccc3c2=O)cc1 | – | – | – | – | – | –
Cc1ccc(-c2nc(CN3C(=O)CN=C(c4ccccc4)c4cc(Cl)ccc43)c(C)o2)cc1 | · | · | – | ? | ? | ·
CC1=C(O)C(=O)[C@H]2O[C@@H]2C1=O | · | · | ? | 7.5µM | 10.6µM | ·
CC(C)c1ccc(NC(=O)Cn2c(=O)oc3cc(S(=O)(=O)N4CCCC4)ccc32)cc1 | · | · | – | 9.2µM | ? | ·
O=C(Nc1ccccc1Cl)OC1CN2CCC1CC2 (configuration not stated) | – | – | ? | – | ? | –
COc1cc2cc(c1Cl)N(C)C(=O)CC(OC(=O)C(C)N(C)C(C)=O)C1(C)OC1C(C)C1CC(O)(NC(=O)O1)C(OC)C=CC=C(C)C2 (configuration not stated) | – | ? | – | 0.046µM | 0.13µM | 0.0041µM
CCC(C(=O)Nc1ccccc1C(=O)OC)n1nc(C)c2c(C)n(-c3ccc(C)cc3)nc2c1=O (configuration not stated) | · | · | – | 7.31µM | 11.6µM | ·
CN(C(=O)CCN1C(=O)/C(=C/c2ccc(F)cc2)SC1=S)C1CCS(=O)(=O)C1 (configuration not stated) | – | – | – | 21µM | 21µM | –
COC(=O)C1=C(c2ccccc2)C[C@@H]2CC[C@H]1N2C(=O)NCc1ccccc1 | – | – | – | – | – | –
Cc1ccc(-c2nc(CN3C(=O)CN=C(c4ccccc4)c4ccccc43)c(C)o2)cc1 | · | · | – | ? | 18µM | ·
COC1CC(C)C(OC)c2cc(O)cc(c2O)NC(=O)C(C)=CC=CC(C)C(OC(N)=O)C(C)=CC(C)C1OC (configuration not stated) | -101 | 23µM | – | 0.092µM | 0.15µM | –
CCC(=NCc1ccco1)c1c(O)n(C)c(=O)n(C)c1=O | – | – | – | ? | ? | –
O=C(CCC1CCCC1)c1c(O)c2ccccc2oc1=O | – | – | – | 5.2µM | 4.1µM | –
COc1ccc(CNC(=O)Cn2c(=O)oc3cc(S(=O)(=O)N4CCCC4)ccc32)cc1 | – | – | – | 18µM | ? | –
CN1CCN([C@H]2[C@@H]3OC[C@@H](O3)[C@@H](NCc3ccccn3)[C@@H]2O)CC1 | · | · | – | · | · | ·
O=C(c1ccccc1)N1C[C@@H]2C[C@H](C1)c1ccc(C3CCCCC3)c(=O)n1C2 | · | · | – | · | · | ·
C[C@@]1(CO)[C@H](O)CC[C@@]2(C)[C@H]1CC[C@H]1C[C@@H]3C[C@@]12CC[C@]3(O)CO | · | · | ? | 0.1µM | 0.13µM | ·
COc1ccc(C(=O)Nc2ccc(-c3cc(C(F)(F)F)nn3-c3ccccc3)cc2)cc1OC | · | · | – | 18µM | 13µM | ·
Cn1cc(C(=O)OCC(=O)NC(=O)NC(C)(C)C)c2ccccc21 | · | · | – | · | · | ·
Cc1cnc(SCc2ccccn2)nc1C1CCCN(C(=O)c2cccc(-c3cccc(F)c3)c2)C1 (configuration not stated) | · | · | ? | –[9.04 µM] | 16µM | ·
CC(C)(C)NS(=O)(=O)c1ccc(OCC(=O)N2CCN(Cc3ccccc3)CC2)cc1 | – | – | – | ? | ? | –
O=C1OCC2(CCN(Cc3ccn[nH]3)C2)N1c1ccncc1 (configuration not stated) | · | · | – | · | · | ·
Cc1nn(-c2nccs2)c2c1C(=O)CC(C)(C)C2Br (configuration not stated) | ? | – | – | ? | 16µM | –
SMILES | IL1B secr inh | HT1080 IDH1KD tx | 12-LOX inh | TDP1 cell CPT | TDP1 cell noCPT | HT1080-NT tox
COC(=O)C1=C(c2ccc3ccccc3c2)C[C@@H]2CC[C@H]1N2C(=O)NC(C)C | – | – | – | ? | 18µM | –
CN(C)c1ccc(CNC(=O)Cn2c(=O)oc3cc(S(=O)(=O)N4CCCCCC4)ccc32)cc1 | · | · | ? | 12µM | – | ·
CC(=O)Nc1ccc(NC(=O)C(C)OC(=O)c2cn(C)c3ccccc23)cc1 (configuration not stated) | · | · | – | · | · | ·
CN1C(=O)C(O)N=C(c2ccccc2)c2ccccc21 (configuration not stated) | – | – | – | – | – | –
CCC(=O)[C@@H](C)[C@@H](O)[C@H](C)C[C@@H](C)C1OC(=O)C[C@@]2(O)CC=C(C)C(O2)C(C)=CCCC[C@H](O[C@H]2C[C@@H](OC(N)=O)[C@H](O)[C@@H](C)O2)C=C[C@H](C)C[C@H]1C (some centres not stated) | – | 21µM | – | 0.46µM | 0.52µM | 12µM
O=C(c1cn(CCCCn2cc(C(=O)C(F)(F)F)c3ccccc32)c2ccccc12)C(F)(F)F | · | · | – | · | · | ·
O=[N+]([O-])c1ccccc1CNCCc1c[nH]c2ccccc12 | ? | – | 0.562µM | – | – | –
COc1cc2c(cc1OCc1ccccc1)N(C(=O)CC1CC1)CC21CCN(C)CC1 | · | · | – | · | · | ·
CCCCCCCCN1C(=O)[C@H](CC(=O)NCCc2ccccc2OC)C[C@@]2(C(=O)OC)CCCCC=C12 | -70 | ? | – | ? | ? | ?
COC(=O)C1=C(c2ccc(OCc3ccccc3)cc2)C[C@@H]2CC[C@H]1N2C(=O)NCCCc1ccccc1 | – | – | – | 14.6µM | 13µM | –
O=C1CO[C@H]2CN(Cc3ccccn3)C[C@H]2N1Cc1ccccn1 | · | · | – | · | · | ·
Cc1ccccc1N1C(=O)NC(=O)/C(=C\c2cc(Br)c(N3CCOCC3)o2)C1=O | -103.1 | – | – | 4.11µM | 7.31µM | –
CCn1cc(C(=O)OC(C)C(=O)NC(=O)NC(C)(C)C)c2ccccc21 (configuration not stated) | · | · | – | · | · | ·
COC(=O)C1=C(c2ccccc2OCc2ccccc2)C[C@@H]2CC[C@H]1N2C(=O)NC1CCN(Cc2ccccc2)CC1 | -65 | – | ? | ? | 23µM | –
C[C@]12CC[C@H]3[C@@H](CCC4=CC(=O)CC[C@@]43C)[C@@H]1CC[C@@H]2C(=O)CO | – | – | – | ? | 10µM | ?
COc1cc2c(cc1OC)[C@@H]1C(=O)c3ccc(OC)c(CC=C(C)C)c3OC1CO2 (some centres not stated) | · | · | · | 2.9µM | 1.6µM | ·
O=C1CN=C(c2cc([N+](=O)[O-])ccc2Cl)c2cc([N+](=O)[O-])ccc2N1 | – | – | – | – | – | –
CC(C)Nc1ccc(Nc2ccccc2)cc1 | -95 | · | ? | 6.5µM | 6.5µM | ·
COCCNC(=O)[C@H]1CN2CCC1C[C@@H]2Cn1cc(-c2ccc(-c3ccccc3)cc2)nn1 (some centres not stated) | · | · | – | · | · | ·
Cc1ccc2nc(-c3ccc(CN4CCC(n5c(=O)[nH]c6cc(Cl)ccc65)CC4)cc3)c(-c3ccccc3)nc2c1 | · | · | – | · | · | ·
O=C(NC[C@H]1C[C@@H]2CCN1C[C@@H]2CN1CCCCC1)Nc1ccccc1 | · | · | – | · | · | ·
CN(C)c1ccc(C(=O)NC[C@H]2C[C@@H]3CCN2C[C@@H]3CN2CCN(c3ccccn3)CC2)cc1 | · | · | – | · | · | ·
CN1CCC(N[C@@H]2C[C@H](CO)[C@@H](O)[C@H]2O)CC1 | · | · | – | · | · | ·
COc1ccc(NC(=O)CCc2nc(C3=CCN(Cc4cccc(C)c4)CC3)no2)c(OC)c1 | · | · | – | 16µM | 12µM | ·
